# Screens deposited in PubChem BioAssay by National Center for Advancing Translational Sciences (NCATS).
# Only some compounds are listed: those with a hit (about 4.6% of all), similar ones and a draw of the others.
# D1 potentiator: human D1 dopamine receptor positive modulation; HEK293 TREx D1 cells, calcium flux, dopamine EC20 potentiation; potentiation, % at 10 µM; actives 0.036% (n = 360,000); AID 504651; in the data active = potentiation above about 30%
# Target sequence (P21728 whole entry, looked up): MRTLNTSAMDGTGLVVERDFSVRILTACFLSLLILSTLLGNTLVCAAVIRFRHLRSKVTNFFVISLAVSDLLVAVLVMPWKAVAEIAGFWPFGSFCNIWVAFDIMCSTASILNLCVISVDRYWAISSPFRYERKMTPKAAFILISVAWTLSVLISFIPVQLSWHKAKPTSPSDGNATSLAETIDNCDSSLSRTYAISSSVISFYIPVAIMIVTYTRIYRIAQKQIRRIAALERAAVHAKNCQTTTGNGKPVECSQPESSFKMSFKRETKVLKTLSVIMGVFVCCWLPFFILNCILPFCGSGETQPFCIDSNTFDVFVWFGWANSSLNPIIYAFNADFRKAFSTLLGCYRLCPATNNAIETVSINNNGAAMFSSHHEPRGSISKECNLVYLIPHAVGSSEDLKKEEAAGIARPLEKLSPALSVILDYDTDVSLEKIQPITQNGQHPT
# D1 agonist: human D1 receptor agonism | P21728 | HEK293 T-REx D1 cells, calcium flux, agonist mode | activation, % at 2 µM | actives 1% (n = 360,000) | AID 504660
#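 Agonism was scored from calcium flux recorded over 180 s (1 read/s) after pintool compound addition, following a 10-cycle baseline. Cells were inducible force-coupled HEK293 TREx D1, plated overnight at 30 C and loaded with no-wash calcium dye.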
# TRHR agonist: TRH receptor (human) agonism. P34981. TRHR cells, calcium flux fluo-8, FDSS agonist mode. activation, % at 2 µM. actives 0.18% (n = 360,000)
#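 In this calcium-flux screen, cells bearing human TRHR are dye-loaded with fluo-8, baselined for 10 cycles, then exposed to library compounds; positive kinetic calcium responses during the agonist phase mark hits, with TRH as control.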
# TRHR enhancer: TRH receptor (human) allosteric enhancement; P34981; TRHR cells, fluo-8 calcium fluorescence, EC20 TRH enhancement; enhancement, % at 2 µM; actives 0.66% (n = 360,000); AID 493056; in the data active = enhancement above about 30%
#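 TRHR-expressing cells loaded with fluo-8 calcium dye were read kinetically (ex 480/em 530) during compound addition, then stimulated with an EC20 of TRH (10 nM final). Enhancement of the Gq-mediated intracellular calcium response was scored.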
# D1 antag: blocks dopamine activation of the human D1 receptor. P21728. HEK293 TREx D1 cells, calcium flux, dopamine EC80; hits give low values. actives 3.2% (n = 360,000). activity change, negative = inhibition, % at 10 µM; in the data active = activity change below about -30%
#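 Calcium flux readout: force-coupled, inducible Hek293 Trex D1 line, cells induced overnight at 30 C with tetracycline, dye-loaded 30–90 min at RT. Antagonism scored against EC80 dopamine challenge given 180 s after compound.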
# Numbers stand for hits; – = inactive; · = no result shown. Rule as the data show it, unless noted: active = activation above about 30%; inactive = the rest.
SMILES,D1 potentiator,D1 agonist,TRHR agonist,TRHR enhancer,D1 antag
COc1cc2c(c(O)c1OC)-c1c(cc(OC)c(OC)c1OC)C[C@@H](C)[C@@H](C)C2,–,–,–,–,-40
Cc1cccnc1NC(=O)c1ccc(Cl)c(S(=O)(=O)N2CCCCC2)c1,–,–,–,–,–
COc1ccc(C(=O)NC(=S)Nc2ccccc2N2CCOCC2)cc1[N+](=O)[O-],–,–,–,–,–
CN(C)c1ccc(NC(=O)CCSc2nc(-c3ccco3)cc(C(F)(F)F)n2)cc1,–,–,–,–,-32.6
O=S(=O)(Nc1ncccn1)c1ccc(NC(=S)Nc2ccc(Cl)cc2)cc1,–,–,–,–,–
CCOC(=O)C1=C(CN(CC)Cc2ccccc2)NC(=O)NC1c1ccc(OC(C)C)cc1 (stereo not given),–,–,–,–,-45
CCOc1ccc2[nH]c(=O)c(CN(CC3CCCN3CC)C(=O)NCc3ccccc3)cc2c1 (stereo not given),–,–,–,–,-50
COc1cc2[nH]c(=O)n(CCC(=O)NCCCN3CCN(c4ccccc4F)CC3)c(=O)c2cc1OC,–,–,–,–,-42
Cc1ccccc1NS(=O)(=O)c1ccc(C(=O)N2CCC2)cc1,–,–,–,–,-62.8
COc1ccc(CCNC(=O)/C=C/c2ccco2)cc1OC,–,–,–,–,–
COc1ccc(/C(N)=N/OC(=O)C2CCC(=O)N2S(=O)(=O)c2ccc(C)cc2)cc1 (stereo not given),–,–,–,–,-32
c1cncc(-c2ccnc3ncnn23)c1,–,–,–,33,–
Cc1nnc(N2C(=O)C(O)=C(C(=O)c3ccco3)C2c2ccc(F)cc2)s1 (stereo not given),–,36,–,–,–
COCCN1C(=O)/C(=C/c2cc3c(cc2Br)OCO3)NC1=S,–,–,–,–,–
O=C(c1ccc(Cl)cc1)C1CCCN(Cc2cccn2-c2cccnc2)C1 (stereo not given),–,–,–,33,–
O=C(Nc1ccccc1C(=O)N1CCCC1)c1ccc(Cl)cc1Cl,–,–,–,–,–
Clc1nc(-c2ccccn2)nc2scc(-c3ccccc3)c12,–,–,–,40.2,–
CCc1ccc2c(Cl)c(C(=O)N/N=C/c3c[nH]c4ccccc34)sc2c1,–,–,–,–,–
COCC(=O)n1nc(-c2ccccc2)nc1NCc1ccc(F)cc1,–,–,–,–,–
Cc1ccc(S(=O)(=O)NCCC(=O)NCC(c2ccco2)N2CCCCC2)cc1C (stereo not given),–,–,–,–,–
CC(=O)c1ccc(NC(=O)N2CCN(c3cccc(Cl)c3)CC2)cc1,–,–,–,–,-51
CCCCn1nc(C(=O)NCC(c2cccs2)N2CCOCC2)c2ccccc2c1=O (stereo not given),·,–,–,–,–
COC(=O)c1ccc(NC(=O)C(=O)NCCc2csc(-c3ccc(C(F)(F)F)cc3)n2)cc1,–,–,–,–,–
COc1ccc(NC(=O)CCSc2nc(-c3ccco3)cc(C(F)(F)F)n2)cc1,–,–,–,–,–
O=C(Nc1cccnc1)c1ccc(Oc2ccccc2)cc1,–,–,–,34.3,–
SMILES,D1 potentiator,D1 agonist,TRHR agonist,TRHR enhancer,D1 antag
CN1CCN(NC(=O)c2ccc(Cl)c(S(=O)(=O)Nc3ccc(Cl)cc3)c2)CC1,–,–,–,–,-38
CCOc1ccc(C(=O)Nc2ccc(S(=O)(=O)N3CCN(C)CC3)cc2)cc1,–,–,–,–,–
CN(C)C(=O)CSCc1c(Cl)cccc1Cl,–,–,–,–,–
Cc1cccc(CN2CCC(CNC(=O)Cn3ncc4c([nH]c5ccc(C)cc54)c3=O)CC2)c1,–,–,–,–,–
O=C(NN=C1CCCC1)c1cc(Br)ccc1O,–,–,–,–,–
C#CC[N+]1(CC#Cc2ccccc2)CCCC1,–,–,–,–,-52
Cc1ccc(NS(=O)(=O)c2ccc(C(=O)N3CCCCCC3)cc2)cc1,–,31.0,–,–,–
Clc1ccccc1Cn1nnc(-c2ccccc2)n1,–,–,–,–,-35
CN(C)CCN(C(=O)c1ccc2c(c1)OCCO2)c1nc2ccc(Cl)cc2s1,–,–,–,–,–
CC(=O)c1c(C)oc2c1cc(NS(=O)(=O)c1ccc(Br)cc1)c1ccccc12,–,–,–,–,-32
O=C(O)c1ccc(CN2C(=O)c3cccc4c([N+](=O)[O-])ccc(c34)C2=O)cc1,–,34,–,–,–
